Screening data as filed in PubChem BioAssay.
Giardia FBPA inh = qHTS Assay for Inhibitors of Fructose-1,6-bisphosphate Aldolase from Giardia Lamblia; purified Giardia FBPA; Potency, µM (series often up to 59.6 µM), without a hit: at the top dose activity, negative = inhibition, actives largely listed as inhibitors; 0.71% of 290,000 active; AID 2451, 2010; further: potency means the concentration at half of the fitted maximal effect; on the % scale 0 is the no-effect control and ±100 the full control effect; nearly all actives have a fitted effect of over 55% in size
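40 nM FBPA preincubated 10 min at RT with compound (up to 57.5 uM final), then substrate plus GAPDH/TPI/NAD/arsenate coupling and diaphorase/resazurin added. Fluorescence read after 20 min at RT, 525/598 nm.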
TbPYK inhibitor = qHTS of Trypanosoma Brucei Inhibitors; TbPYK enzyme, Kinase-Glo Plus ATP luminescence, 45 min; AID 624173, 2012; 0.12% of 410,000 active; pyruvate kinase (Trypanosoma brucei), Q57TT1; Potency, µM (doses to about 76.8 µM), for the others: at the highest dose activity, negative = inhibition, most hits filed as inhibitors; further: potency means the concentration at half of the fitted maximal effect; on the % scale 0 is the no-effect control and ±100 the full control effect; nearly all actives have a fitted effect of over 50% in size
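Assay buffer: 50 mM TEA pH 7.2, 100 mM KCl, 10 mM MgCl2, 0.05% BSA, 0.01% Tween-20. Pyruvate kinase from T. brucei plus substrate met compound, then ADP (130 uM final). Luminescence was read post 45 min RT.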
Cycloheximide cs = Cycloheximide Counterscreen for Small Molecule Inhibitors of Shiga Toxin; max response, %; 12% of 300,000 active; cell reporter, cycloheximide protein synthesis inhibition counterscreen; in the data active means max response mostly above about 13%, no sharp cut-off; inactive means mostly below about 14%; further: read at 38.3 µM for the half of the compounds with a filed dose; 0% is about no effect
Shiga inhibitor = A qHTS for Small Molecule Inhibitors of Shiga Toxin; Vero cells, Shiga toxin protein synthesis inhibition reporter; inhibition, % at 38.7 µM; 9.2% of 290,000 active; in the data active means inhibition mostly above about 28%, no sharp cut-off; inactive means mostly below about 43%; further: 0% is about no effect
LmPK inhibitor = qHTS Assay for Inhibitors of Leishmania Mexicana Pyruvate Kinase (LmPK) | Q27686 | 0.37% of 290,000 active | purified LmPK, Kinase-Glo ATP luminescence, 1 h | Potency, µM (doses to about 57.5 µM), inactives show at the highest dose activity change, negative = inhibition, usual class: inhibitors; further: potency means the concentration at half of the fitted maximal effect; on the % scale 0 is the no-effect control and ±100 the full control effect
Target sequence (Q27686 whole entry, looked up): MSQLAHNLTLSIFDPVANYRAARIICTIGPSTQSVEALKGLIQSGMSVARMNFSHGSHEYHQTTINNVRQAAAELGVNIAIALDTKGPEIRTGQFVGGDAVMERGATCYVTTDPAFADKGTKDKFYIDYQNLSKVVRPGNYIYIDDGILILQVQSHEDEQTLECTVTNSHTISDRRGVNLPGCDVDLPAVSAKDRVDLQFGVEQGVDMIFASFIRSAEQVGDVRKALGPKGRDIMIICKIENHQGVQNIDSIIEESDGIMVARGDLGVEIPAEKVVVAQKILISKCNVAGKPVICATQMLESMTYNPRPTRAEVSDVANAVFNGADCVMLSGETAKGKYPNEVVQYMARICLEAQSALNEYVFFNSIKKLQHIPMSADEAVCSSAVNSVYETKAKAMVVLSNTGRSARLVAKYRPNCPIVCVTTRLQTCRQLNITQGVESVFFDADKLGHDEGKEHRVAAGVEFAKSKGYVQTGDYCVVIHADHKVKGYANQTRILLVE
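ATP generated from ADP (0.1 mM) and PEP (0.5 mM) by 0.1 nM LmPK over 1 h at room temperature (pH 7.2 imidazole buffer) was detected by coupled luciferase luminescence. Values were normalized to uninhibited and no-enzyme wells.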
Sm TGR block = qHTS Assay for the Inhibitors of Schistosoma Mansoni Peroxiredoxins; 3% of 360,000 active; Potency, µM (highest dose often 114 µM), for the others: top-dose activity change, negative = inhibition, actives largely listed as inhibitors; Schistosoma mansoni thioredoxin glutathione reductase (TGR), Q962Y6; purified TGR, DTNB reduction, TNB absorbance 405 nm; further: potency means the concentration at half of the fitted maximal effect; on the % scale 0 is the no-effect control and ±100 the full control effect; nearly all actives have a fitted effect of over 60% in size
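TGR 20 nM + NADPH 100 uM (dispensed conc.), cpd preinc 15 min RT; start with NADPH (500 uM addition) then DTNB (15 mM addition). Kinetic TNB absorbance, 405 nm filter. Four-parameter Hill fit across titration.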
* marks the source's active call; other numbers are inactive results; i = inactive; ? = inconclusive; / = no result shown; [ ] = another dose, or the depositor's remark. Only a selection was taken, and hits are over-represented in it overall. Unless noted, the call rests on the fitted dose curve; in most records, active means well fitted curve in the direction sought with a large enough effect; inconclusive means small, poorly fitted or top-dose-only effect, or another doubt; inactive means no such curve, though single readings can be large; an effect the other way counts as inactive or inconclusive.

SMILES	Giardia FBPA inh	TbPYK inhibitor	Cycloheximide cs	Shiga inhibitor	LmPK inhibitor	Sm TGR block
O=C(c1ccco1)N1CCCC(c2nc3c(nnn3Cc3c(Cl)cccc3Cl)c(=O)[nH]2)C1 (stereo not drawn)	5%	3%	-8	26	2%	-30%
COc1ccccc1-c1nnc(NC(C)=O)s1	3%	11%	38*	49*	1%	1%
COc1ccc(N(C)C(=O)c2cc3c(s2)-c2ccccc2S(=O)(=O)C3)cc1	2%	1%	8	3	2%	3%
O=C(Nc1ccc2c(c1)OCO2)C1CCN(C(=O)c2ccc(Br)cc2)CC1	1%	-3%	13	66	1%	8%
COC(C(=O)N/N=C(\C)c1ccc(O)cc1)c1ccccc1 (stereo not drawn)	0%	0%	-1	-4	-7%	2%
CCOc1ccc2nc(Cl)c(C3CC(c4ccco4)=NN3S(C)(=O)=O)cc2c1 (stereo not drawn)	-1%	-9%	-2	-13	-1%	32µM*
Cc1ccccc1Nc1cc(C(=O)NC2CCC(C)CC2)c2ccccc2n1 (stereo not drawn)	/	0%	/	/	/	11%
Cc1ccc(C)c(S(=O)(=O)Nc2ccc(O)c3ccccc23)c1	-16%	-6%	4	5	?	22µM*
CCOC(=O)c1c(NC(C)=O)c2c3c(sc2n1Cc1nc(-c2cccc(C)c2)oc1C)CCCC3	/	1%	/	/	/	0%
CC(=O)Nc1cccc(NC(=O)CSc2nnc3ccc(-c4ccncc4)nn23)c1	/	0%	/	/	/	-3%
O=C(Nc1ccc2nc3n(c(=O)c2c1)CCCCC3)c1ccccn1	-2%	-5%	36*	59*	-14%	3%
O=C(c1ccc(C#Cc2ccccc2)o1)N1CCN(c2ccccn2)CC1	0%	-1%	-4	2	5%	1%
O=C(c1cccc(COc2cccc3ccccc23)c1)N1CCCC1	-10%	2%	40*	47*	1%	9%
CN(C)CCCN1C(=O)c2cccc3c([N+](=O)[O-])ccc(c23)C1=O	-20%	-8%	-12	-26	-4%	28µM*
O=C(CCS(=O)(=O)c1ccccc1)N1CCN(c2ccc(F)cc2)CC1	/	4%	52*	71*	-3%	-19%
CCCCOCCOCCOCc1cc2c(cc1CCC)OCO2	/	1%	/	/	/	/
Cn1cc(CC(=O)NCc2ccc(F)cc2)c2ccccc21	-9%	-6%	12*	6	4%	13%
COc1ccc(NC(=O)C2CC(c3ccccc3Cl)=NO2)cc1 (stereo not drawn)	8%	10%	14*	30	0%	4%
Clc1ccccc1-c1nnc(-c2cccnc2)o1	1%	-2%	25*	58	-1%	-1%
Oc1ccc(-c2nccs2)cc1	/	3%	/	/	/	/
CCc1ccc(NC(=O)CC2C(=O)N(c3cccc(C)c3)C(=O)N2Cc2cccc(OC)c2)cc1 (stereo not drawn)	/	-1%	/	/	/	0%
COc1ccc(N2CCN(C(=O)CSc3nc4ccccc4c(=O)[nH]3)CC2)cc1	-11%	4%	-2	-4	-3%	-6%
CC12CCC(C(=O)Nc3nccs3)(OC1=O)C2(C)C (stereo not drawn)	4%	/	13	-10	-10%	3%
CC(=O)OCC1=C(C(=O)O)N2C(=O)[C@@H](NC(=O)CSc3ccncc3)[C@@H]2SC1	-20%[21.7 µM]	2%	/	/	/	/
O=[N+]([O-])c1ccc2c(c1)nnn2-c1ccccc1	-19%	1%	-2	22	-2%	-4%
SMILES	Giardia FBPA inh	TbPYK inhibitor	Cycloheximide cs	Shiga inhibitor	LmPK inhibitor	Sm TGR block
CCOc1ccccc1NC(=O)Nc1ccsc1C(=O)OC	/	-3%	22*	36*	-2%	4%
CCSc1cc(C2C(C#N)=C(N)OC(C)=C2C(=O)OC)c(C)o1 (stereo not drawn)	?	-7%	-2	-11	9%	25µM*
Oc1ccc2c3c1O[C@H]1c4[nH]c5ccccc5c4C[C@]4(O)[C@H](C2)N(CC2CC2)CC[C@@]314	-7%	/	/	/	/	/
Cc1ccc(C2C=C(c3ccc(F)cc3)Nc3nc(CCCO)nn32)cc1 (stereo not drawn)	/	0%	/	/	/	?
CCCn1c(SCc2nc(-c3ccccc3C)no2)nnc1-c1ccc(Cl)cc1	/	-1%	/	/	/	0%
Cc1ccc2c(=O)c(C(=O)NCc3cccs3)c[nH]c2c1	-2%	-6%	23*	51*	-3%	9%
COc1ccc(OC)c(-c2cc(C(=O)N3CCOCC3)no2)c1	-4%	-6%	14*	17	-7%	-13%
Cc1ccc(C(=O)N/C(=C\c2ccc3c(c2)OCO3)C(=O)Nc2ccc(C(=O)O)cc2)cc1	9%	3%	14	39*	3%	7%
Oc1ccc2ccccc2c1C1Nc2cccc3cccc(c23)N1	-29%	-1%	0	-13	4%	-35%
CS(=O)(=O)NC1c2cccc3cccc(c23)C1Sc1nncn1/N=C/c1ccco1 (stereo not drawn)	-13%	-8%	-2	-10	2%	50µM*
Cn1cc(Cl)c(-c2n[nH]c(=S)n2-c2ccc(F)cc2)n1	-18%	?	-6	-4	-18%	-7%
O=C1NC(=O)N(c2ccccc2)C(=O)/C1=C/C=C/c1ccco1	-13%	?	36*	57*	8%	10µM*
Cc1ccccc1Nc1nccc(N(C)C)c1C#N	0%	2%	-1	8	5%	11%
COc1ccc(-c2noc(CCC(=O)O)n2)cc1	-1%	4%	4	13	5%	0%
CCCCCCOC(=O)C[N+](C)(C)CCOC1CC2CCC1(C)C2(C)C (stereo not drawn)	4%	-5%	19*	17	-6%	-12%
COc1cccc(NC(=O)c2cnc(SC)nc2)c1	-2%	-1%	21*	27	2%	-1%
Cc1ccc(C)c(S(=O)(=O)N2CCN(C(=O)c3ccnn3C)CC2)c1	/	-6%	-2	2	-3%	-3%
Cc1ccccc1-c1nc2sc3c(c2c(=O)n1N)CCCC3	0%	9%	43*	75*	6%	1%
CCn1nnnc1SCC(=O)Nc1ccc2c(c1)OCO2	-2%	4%	16	45*	6%	1%
Cc1ccc(S(=O)(=O)c2nc(-c3ccccc3)oc2N2CCCC2)cc1	/	22%	/	/	/	2µM*
Cn1c(Oc2ccccc2)nc2c1c(=O)n(Cc1ccc(Cl)cc1Cl)c(=O)n2C	/	1%	/	/	/	18%
Cc1ccccc1-c1cc2nc(C)c(C)c(=O)n2[nH]1	?	-6%	23*	36*	0%	2%
COC(=O)c1c(C)[nH]c(/C=N/Nc2ccccc2)c1C	-19%	0%	20*	60	2%	?
O=C(CN1C(=O)COc2ccc(S(=O)(=O)N3CCCCCC3)cc21)N1CCN(c2ccc(Cl)cc2)CC1	/	-1%	/	/	/	10%
CN(C)c1ccc(/C=N/N=C2/NC(=O)/C(=C/c3ccc([N+](=O)[O-])cc3)S2)cc1	1%	-5%	28*	54*	1%	0%
